Several values for one entry are separate records, joined by “and”; a condition that tells them apart may be missing. Equal values may be shown once. Records with an inconclusive call do not appear. Activity calls are given as the source filed them. Calls follow the shape of the dose curve; as a rule, active = well fitted curve in the direction sought with a large enough effect; inconclusive = small, poorly fitted or top-dose-only effect, or another doubt; inactive = no such curve, though single readings can be large; an effect the other way counts as inactive or inconclusive.
Experiments:
[1] = qHTS of pediatric cancer cell lines to identify multiple opportunities for drug repurposing: Primary screen for SJ-GBM2 cells (AID 1347091)
Summary of the method: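 Cell viability, CellTiter-Glo luminescence; 500-1,000 cells/well, 8- or 11-point titration, 48 h compound exposure at 37 degrees C, 5% CO2. Controls: DMSO neutral, bortezomib 2.3 µM final as positive.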

[2] = qHTS of pediatric cancer cell lines to identify multiple opportunities for drug repurposing: Primary screen for A673 cells (AID 1347092); also: nearly all actives have a fitted effect of over 45% in size
Summary of the method: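 A673 cells (500-1,000 cells/well) were treated 48 hours at 37 degrees C with compounds at 11-point (0.78 nM to 46 µM) or 8-point (0.59 nM to 46 µM) dilutions. Viability read by CellTiter-Glo luminescence; concentration-response curves fitted.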

[3] = qHTS of pediatric cancer cell lines to identify multiple opportunities for drug repurposing: Primary screen for SK-N-MC cells (AID 1347093)
Summary of the method: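 Metabolically active cells were quantified by ATP-dependent luminescence (CellTiter-Glo, 15 min at room temperature) following 48 h treatment. Cells had been plated at 500-1,000 per well and settled for 5 h beforehand.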

[4] = qHTS of pediatric cancer cell lines to identify multiple opportunities for drug repurposing: Primary screen for BT-37 cells (AID 1347094)
Summary of the method: (§1)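 Following a 5-hour attachment period, cells at 500-1,000/well received compounds and were cultured for 48 hours. CellTiter-Glo was added and luminescence read to estimate viable, metabolically active cells.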

[5] = qHTS of pediatric cancer cell lines to identify multiple opportunities for drug repurposing: Primary screen for NB-EBc1 cells (AID 1347095)
Summary of the method: as §1

[6] = qHTS of pediatric cancer cell lines to identify multiple opportunities for drug repurposing: Primary screen for Saos-2 cells (AID 1347097); also: nearly all actives have a fitted effect of over 40% in size
Summary of the method: as §1

[7] = qHTS of pediatric cancer cell lines to identify multiple opportunities for drug repurposing: Primary screen for NB1643 cells (AID 1347099); also: nearly all actives have a fitted effect of over 50% in size
Summary of the method: as §1

[8] = qHTS of pediatric cancer cell lines to identify multiple opportunities for drug repurposing: Primary screen for LAN-5 cells (AID 1347100)
Summary of the method: (§2)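 Cells (500-1,000/well) rested 5 h, then received compounds for 48 h; metabolically active cells were measured by CellTiter-Glo luminescence. Final concentrations spanned up to 46 µM (MIPE, 11-point) or 0.59 nM-46 µM (NPC, 8-point) in primary screens, 11-point in follow-ups.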

[9] = qHTS of pediatric cancer cell lines to identify multiple opportunities for drug repurposing: Primary screen for U-2 OS cells (AID 1347096); also: nearly all actives have a fitted effect of over 50% in size
Summary of the method: as §2

[10] = qHTS of pediatric cancer cell lines to identify multiple opportunities for drug repurposing: Primary screen for SK-N-SH cells (AID 1347098); also: nearly all actives have a fitted effect of over 65% in size
Summary of the method: as §2
Potency is read from the fitted curve at half-maximal effect.

| Structure (SMILES) | Potency [1] | Potency [2] | Potency [3] | Potency [4] | Potency [5] | Potency [6] | Potency [7] | Potency [8] | Potency [9] | Potency [10] |
| --- | --- | --- | --- | --- | --- | --- | --- | --- | --- | --- |
| CN[C@@H](C)C(=O)N[C@H]1CN(C(=O)CC(C)C)CC[C@H]2CC[C@@H](C(=O)NC(c3ccccc3)c3ccccc3)N2C1=O | 0.935 µM (active) | 0.0074 µM (active) | 0.372 µM (active) | 0.153 µM (active) | 2.96 µM (active) | 0.296 µM (active) | inactive | 0.187 µM (active) |  |  |
| COc1cc2ncnc(Nc3ccc(F)c(Cl)c3)c2cc1OCCCN1CCOCC1 | 1.71 µM (active) and 8.41 µM (active) | 1.71 µM (active) and 21.1 µM (active) | 1.91 µM (active) and 26.6 µM (active) | 15.7 µM (active) and 19.5 µM (active) |  | 13.6 µM (active) | 34 µM (active) | 6.05 µM (active) | 42.9 µM (active) | 17.5 µM (active) and 27.3 µM (active) |
| O=c1c(-c2ccc(O)cc2)coc2cc(OC3O[C@H](CO)[C@H](O)[C@H](O)[C@H]3O)cc(O)c12 (some centres undefined) | inactive | 2.96 µM (active) | 2.96 µM (active) | 21.7 µM (active) | 18.7 µM (active) | inactive |  |  |  | 9.61 µM (active) |
| CC(C)(C(=O)NCC(F)(F)C(F)(F)F)C(=O)N[C@@H]1C(=O)Nc2ccccc2-c2ccccc21 | 1.05 µM (active) | 0.0935 µM (active) | 3.72 µM (active) | 0.769 µM (active) | 4.69 µM (active) |  |  | 0.662 µM (active) | inactive |  |
| CC(C)(C)c1cc(C(=O)O)c(NC(=O)Nc2ccc3[nH]ncc3c2)s1 | inactive | inactive | 23.5 µM (active) | inactive | inactive |  | 23.5 µM (active) | inactive | inactive | inactive |
| CCc1ccc(OCc2ccccc2C(=O)Nc2ccc3nc(C)cc(N)c3c2)cc1 | 23.5 µM (active) | 2.96 µM (active) | 5.9 µM (active) | 8.63 µM (active) |  | 14.8 µM (active) | 8.33 µM (active) | 8.33 µM (active) | 7.43 µM (active) | 12.1 µM (active) |
| CC(=O)O[C@]1(C(C)=O)CC[C@@H]2[C@@H]3C[C@H](C)C4=CC(=O)CC[C@]4(C)[C@H]3CC[C@@]21C | inactive | 18.7 µM (active) | 18.7 µM (active) | inactive | inactive |  | 20.9 µM (active) |  | inactive | 24.1 µM (active) |
| CNC(=O)c1ccc2cc(C3(O)CCn4cncc43)ccc2c1 (centres undefined) | inactive | inactive | inactive | inactive | inactive |  | inactive | inactive | inactive | inactive |
| COc1ncc(-c2ccc3nccc(-c4ccnnc4)c3c2)cc1NS(=O)(=O)c1ccc(F)cc1F | 0.001 µM (active) | 0.0743 µM (active) | 0.001 µM (active) | 0.0611 µM (active) | 0.001 µM (active) |  | 0.0662 µM (active) | 0.105 µM (active) | 7.43 µM (active) | 1.52 µM (active) |
| COCCCCC(=NOCCN)c1ccc(C(F)(F)F)cc1 | inactive | 23.5 µM (active) | 10.5 µM (active) | inactive | inactive |  | inactive | inactive |  | 24.1 µM (active) |
| C[C@H](NC(=O)c1sccc1OCc1ccc(Cl)cc1)c1ccccc1 | inactive | 23.5 µM (active) | 13.2 µM (active) | 27.3 µM (active) |  |  | 23.5 µM (active) | inactive | inactive | inactive |
| C[C@H](NC(=O)C(=O)Nc1ccccc1C(C)(C)C)C(=O)N[C@@H](CC(=O)O)C(=O)COc1c(F)c(F)cc(F)c1F | inactive | 23.5 µM (active) | 5.9 µM (active) | inactive | inactive | 18.7 µM (active) | 9.35 µM (active) |  |  | inactive |
| CC(C)C[C@H](CC(=O)O)C(=O)N[C@@H](Cc1c[nH]c2ccccc12)C(=O)N[C@@H](C)c1ccccc1 | 3.72 µM (active) | 1.87 µM (active) | 1.66 µM (active) | 3.06 µM (active) | 1.05 µM (active) |  |  | 2.64 µM (active) | inactive |  |
| COc1ccc2c(Oc3ccc(NC(=O)c4c(C)n(CC(C)(C)O)n(-c5ccccc5)c4=O)cc3F)ccnc2c1 | 0.059 µM (active) | 23.5 µM (active) | 14.8 µM (active) | inactive |  | 26.4 µM (active) |  |  |  |  |
| Cn1c(N2CCCCS2(=O)=O)nc(C(=O)NCc2ccc(F)cc2)c(O)c1=O | inactive | inactive | inactive | inactive | inactive |  | inactive | inactive | inactive | inactive |
| COc1cc(Nc2ncc(F)c(Nc3ccc4c(n3)NC(=O)C(C)(C)O4)n2)cc(OC)c1OC | 3.72 µM (active) | 14.8 µM (active) | 0.418 µM (active) | inactive | 4.18 µM (active) | 0.935 µM (active) |  |  |  | inactive |
| Clc1ccc(C(c2ccc(Cl)cc2)n2cc[n+](CC(OCc3ccc(Cl)cc3Cl)c3ccc(Cl)cc3Cl)c2)cc1 (centres undefined) | 23.5 µM (active) | 18.7 µM (active) | 7.43 µM (active) | 21.7 µM (active) | 23.5 µM (active) | 11.8 µM (active) | 23.5 µM (active) | 18.7 µM (active) |  | 24.1 µM (active) |
| NC(CO)(CO)CCc1ccc(Sc2cccc(OCc3ccccc3)c2)cc1Cl | 18.7 µM (active) | 14.8 µM (active) | 2.64 µM (active) | 19.3 µM (active) | 1.87 µM (active) | 29.6 µM (active) | 16.6 µM (active) | 4.18 µM (active) |  | 19.2 µM (active) |
| O=c1cc(N2CCOCC2)oc2c(-c3cccc4c3sc3ccccc34)cccc12 | 5.9 µM (active) | 14.8 µM (active) | 5.26 µM (active) | 21.7 µM (active) | 8.33 µM (active) | 18.7 µM (active) | 5.26 µM (active) | 14.8 µM (active) |  | inactive |
